According to PubChem BioAssay (NCI):
This is part of a sample that, as a whole, favours compounds with a hit. Of some 83,000 tested, about 20% had one in any assay.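 For each line, cells grew in 96-well plates with the test compound present at a single concentration for 48 hours.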 Values without a mark were called inactive. Activity calls are given as the source filed them.

system: SW-620 colon; assay: NCI-60 one-dose screen, 48 h (100 = growth as untreated, 0 = no growth, -100 = all killed); settings: 10 µM unless noted
Protocol: Growth inhibition of the SW-620 human tumor cell line is measured as a screen for anti-cancer activity. Cells are grown in 96 well plates and exposed to the test compound for 48 hours. Compounds are tested at a single concentration, which is 10^-5 M for most compounds. The reported endpoint is percent growth (GI% or GIPRCNT), where numbers from 0 - 100% represent growth inhibition, and numbers from -100% - 0 represent cell death. For example, a value of 40 represents 60% growth inhibition. A value of 0 means no net growth occurred over the course of the experiment. A value of -40 indicates 40% of cells at the beginning of the experiment died by the end of the experiment. A value of -100 means all cells are dead at the end of the experiment.
NCI-60 Human Tumor Cell Lines Screen was performed using the standard one-dose NCI protocol, which is described in more detail at https://dtp.cancer.gov/discovery_development/nci-60/default.htm.
Compounds with GIPRCNT values below 10 were considered active. Activity score was based on GIPRCNT using the following formula: […]
Score is 0 for GIPRCNT values of 100 or above, 50 for GIPRCNT values of 0, and 100 for GIPRCNT values of -100.

`COc1ccccc1CNCCCN1C(=O)c2ccc3c4c(ccc(c24)C1=O)C(=O)N(CCCOCCCCOCCCN)C3=O` was tested, and the growth was -60.6% (active).
In the case of `CCOC(=O)c1ccc2c(c1)[n+](=O)c(C(=O)c1ccc3ccccc3c1)c(C(F)(F)F)n2[O-]`, the growth is reported as -89.6% (active).
With `c1cn2cc(-c3ccc4ncn(C5CCCCC5)c4c3)nc(-c3ccc4c(c3)ncn4C3CCCCC3)c2n1` the growth was -3.82% (active).
With `CCCCCCCCCCCCCCCCCC(=O)[O][Sn]([CH2]CCC)([CH2]CCC)[CH2]CCC` the growth was -83.6% (active).
In the case of `C=C1C(=O)O[C@H]2[C@H]1CC/C(COC(=O)NCc1c[nH]c3ccc(OC)cc13)=C\CC[C@@]1(C)O[C@@H]21`, the growth is reported as -57.6% (active).
`C=C1C[C@@]2(C)C(CC[C@]3(C)C2CC=C2C4CC(C)(C)C[C@@H](OC(=O)/C(C)=C\C)[C@]4(C(=O)O)CC[C@]23C)C(C)(C)C1=O` (stereo not given in full) was tested, and the growth was -29.1% (active).

Compared with `C=C(C)[C@@H]1CC[C@]2(C(=O)O)CC[C@]3(C)[C@H](CC[C@@H]4[C@@]5(C)C[C@@H](CC#Cc6ccc(C(C)=O)s6)[C@H](O)C(C)(C)[C@@H]5CC[C@]43C)[C@@H]12`, `CC1=CCC2C1CC=C(C)C(CC[C@H]1[C@@](C)(O)CCC3OC(C)(C)[C@H](OC(=O)c4ccccc4)CC[C@@]31C)C2(C)C` (stereo not given in full) is higher in growth: 59.8% for the first, 80% for the second.

Going from `CCN(CC)CCNC(=O)C(F)(F)C(F)(F)C(F)(F)F` to `CCCC(CCC)(C(N)=O)C(=O)O`, the growth falls from 104% to 103%.

First: CCOC(=O)c1cnc(SCC)nc1SC#N
Second: CCOC(=O)c1cc(C(=O)OCC)c(C)nc1C
The growth of the first is lower: 60% for the first, 110% for the second.

Compared with `COc1cc(C2C(C#N)=C(N)Oc3cc4c(cc32)OCO4)cc2c1OCO2` (stereo not given), `COc1cc(CN(c2ccc(C)cc2)C2OC(=O)c3ccccc32)cc(OC)c1OC` (stereo not given) is higher in growth: 29% for the first, 36.2% for the second.

Going from `CCOC(=O)Nc1ccc2nc(Sc3ccc(Cl)cc3)sc2c1` to `O=C(CC(=O)c1ccccc1F)Nc1ccc([N+](=O)[O-])cc1`, the growth rises from 29% to 109%.

Going from `O/N=C1\c2ccccc2-c2ccc(Br)cc21` to `O=C(O)c1cc2cc(OCc3ccccc3)ccc2[nH]1`, the growth falls from 119% to 102%.

Going from `COc1ccc(-c2cnnn2-c2nonc2-n2cccc2)cc1` to `c1cc(C2CCCCC2)ccc1-c1cnc2nonc2n1`, the growth rises from 19.1% to 22%.

Going from `O/N=C/c1ccncc1` to `CCOc1cc(/C=N\NC(=O)C[N+](C)(C)C)ccc1O`, the growth rises from 102% to 110%.

Compared with `Cc1cc([N+](=O)[O-])c(C)cc1N`, `C/C(=N\Nc1ccc([N+](=O)[O-])cn1)c1ccc(N)cc1` is higher in growth: 104% for the first, 112% for the second.

First: c1coc(CNc2c3ccccc3nc3ccccc23)c1
Second: c1ccc(-c2ccc(-c3ccccc3)[nH]2)cc1
The growth of the first is lower: 42.3% for the first, 105% for the second.

First: CCN1C(=O)N(CC)C2C1N=C(SC)N2/N=C/C=C/c1ccccc1OC (stereo not given)
Second: COc1ccccc1/C=N\Nc1ccc([N+](=O)[O-])cn1
The growth of the first is lower: 22.7% for the first, 124% for the second.

Going from `C[C@@H]1CC2C3CCC4=CC(=O)C=C[C@]4(C)[C@@]3(Cl)[C@@H](O)C[C@]2(C)[C@@]1(OC(=O)c1ccco1)C(=O)CCl` (stereo not given in full) to `O=C1CCCN1C(O)CCN(Cc1ccccc1)Cc1ccc(Cl)cc1` (stereo not given), the growth rises from 95.3% to 100%.

Compared with `CN1C2CCC1/C(=C\c1ccc(F)cc1)C(=O)/C2=C/c1ccc(F)cc1`, `COc1ccc2c(c1)C1=NN(C(=O)CO)[C@H](c3ccc(OC(F)(F)F)cc3)[C@@H]1CC2` is higher in growth: 38.2% for the first, 109% for the second.

Going from `Cc1ccccc1NC(=O)c1sc2nc3c(cc2c1N)C(=O)CCC3` to `COc1cccc(NC(=O)OC(C)C)c1`, the growth rises from 25.4% to 96.6%.

Going from `COc1ccc(C(=O)C(CN(C)C)c2ccc(OC)cc2)cc1` (stereo not given) to `N/C(=N\OC(=O)c1ccccc1)C(Cc1ccccc1)C(=O)NOC(=O)c1ccccc1` (stereo not given), the growth rises from 11.9% to 65.3%.

Compared with `O=C(c1ccccc1)C1OC1C(=O)c1ccccc1` (stereo not given), `CC(C)(c1ccccc1)c1cc(O)c(C(C)(C)c2ccccc2)cc1O` is higher in growth: 27.7% for the first, 31.3% for the second.

Going from `CC(C)CC1NC(=O)C(CC(C)C)N(CO)C1=O` (stereo not given) to `CCCCSc1ncnc2c1ncn2C1CCCCO1` (stereo not given), the growth falls from 112% to 107%.
